Screening data deposited in PubChem BioAssay by several laboratories.
Sampled rows, rich in hits. Any-hit rate of the full collection: about 2.2%.
FAK inh: FAK kinase inhibitors, primary screen, biochemical; Focal adhesion kinase 1 (Homo sapiens), Q05397; biochemical FAK kinase activity assay; inhibition, %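 (tested at 7 µM)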; hit rate 0.84% among 97,000; AID 727, 2007
Target sequence (Q05397 whole entry, looked up): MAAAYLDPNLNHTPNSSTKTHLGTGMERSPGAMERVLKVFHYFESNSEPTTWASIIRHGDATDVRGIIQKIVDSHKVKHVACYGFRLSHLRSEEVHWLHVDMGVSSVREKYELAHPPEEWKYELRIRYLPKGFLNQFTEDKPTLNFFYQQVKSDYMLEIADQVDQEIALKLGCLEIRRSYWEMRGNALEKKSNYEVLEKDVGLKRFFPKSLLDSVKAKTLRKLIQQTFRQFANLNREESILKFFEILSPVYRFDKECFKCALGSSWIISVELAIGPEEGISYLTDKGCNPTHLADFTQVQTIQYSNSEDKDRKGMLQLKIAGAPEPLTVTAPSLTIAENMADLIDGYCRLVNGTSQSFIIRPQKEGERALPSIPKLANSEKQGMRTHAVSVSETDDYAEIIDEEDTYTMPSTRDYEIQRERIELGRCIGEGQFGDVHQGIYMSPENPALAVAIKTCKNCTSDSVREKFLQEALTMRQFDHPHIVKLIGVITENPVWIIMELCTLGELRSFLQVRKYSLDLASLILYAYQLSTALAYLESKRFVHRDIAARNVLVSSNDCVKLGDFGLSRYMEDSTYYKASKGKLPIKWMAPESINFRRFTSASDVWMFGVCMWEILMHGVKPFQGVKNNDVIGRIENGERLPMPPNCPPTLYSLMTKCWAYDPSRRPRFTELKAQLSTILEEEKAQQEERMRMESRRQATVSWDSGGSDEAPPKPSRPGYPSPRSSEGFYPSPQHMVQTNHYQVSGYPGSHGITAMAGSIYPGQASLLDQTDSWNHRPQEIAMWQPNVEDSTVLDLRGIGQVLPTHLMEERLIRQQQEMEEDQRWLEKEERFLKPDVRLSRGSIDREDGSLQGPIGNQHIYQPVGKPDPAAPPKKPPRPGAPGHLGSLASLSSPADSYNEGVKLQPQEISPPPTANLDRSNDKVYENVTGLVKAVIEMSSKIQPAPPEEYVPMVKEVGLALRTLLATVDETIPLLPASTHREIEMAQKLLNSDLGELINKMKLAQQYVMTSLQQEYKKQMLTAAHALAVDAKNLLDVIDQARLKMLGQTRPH
MRP1 act: H69AR viability gain despite doxorubicin, primary screen, MRP-1 activator project, H69AR cells, CellTiter-Glo. hit rate 0.61% among 140,000. viability increase, % at 10 µM. viability rescue;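 active = viability gain under doxorubicin at or above a set limit, the compound median plus 3 SD, cut at about 4.7% in these data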;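 also: MRP-1 overexpressing cells given doxorubicin 25 µM after compound pretreatment; 18-22 h compound pretreatment then 72 h with doxorubicin before readout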
MRP reversal: reversal of MRP1-mediated doxorubicin resistance, primary screen, H69AR cells, doxorubicin co-treatment; H69AR cells + 2 uM doxorubicin, CellTiter-Glo, 72 h; differential viability (reversal), % at 10 µM; hit rate 0.04% among 85,000; AID 602, 2007;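 active = viability drop by adding the cancer drug above about 55%, with treated viability meeting a 40% cutoff, limit read from the data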;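 also: larger differential means the compound sensitizes cells more to doxorubicin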
PLAP activator: PLAP enzyme activators, biochemical, luminescence, HTS. Alkaline phosphatase, placental type (Homo sapiens), P05187. purified PLAP enzyme, luminescent substrate read-out; stronger effect = higher value. activation fold at 20 µM. hit rate 1.2% among 96,000. AID 696, 2007; in the data active = activation fold above about 2
PTPN22 inh 2: PTPN22 phosphatase inhibitors, primary screen, biochemical, DiFMUP fluorescence, 2 µM | recombinant LYP catalytic domain | inhibition, % at 2 µM | hit rate 0.21% among 96,000;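 active = inhibition at 2 µM at or above a set limit, the screen mean plus 3 SD, cut at about 24% in these data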
PTPN22 act: LYP phosphatase activators, primary screen, biochemical, DiFMUP fluorescence, 2 µM. Tyrosine-protein phosphatase non-receptor type 22 (Homo sapiens), Q9Y2R2. recombinant LYP; 0 = plate median, 100 = signal doubled. activation, % at 2 µM. hit rate 0.11% among 96,000. AID 697, 2007;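 active = activation at 2 µM above a set limit, the mean plus 5 SD, cut at about 37% in these data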
FAK inh confirm: FAK kinase inhibitors, retest, confirmation, biochemical | AID 794, 2007 | shares compounds with FAK inh | hit rate 28% among 750 | inhibition, % at 7 µM | FAK kinase biochemical inhibition assay
Each line names hits and unclear results; the compound was inactive in the other large screens (follow-up assays come after a bar, where shown). Rule as the data show it, unless noted: active = inhibition above about 19%; inactive = the rest.

O=S(=O)(c1ccc(Oc2ccc(-c3nnco3)cc2)nc1)N1CCC(Cc2ccccc2)CC1	FAK inh 19 | FAK inh confirm inactive
O=C(OCC(=O)N1CCN(C(=O)c2ccco2)CC1)c1sc2cc(F)ccc2c1Cl	none
O=c1cc(-c2ccccc2)c2ccccc2[nH]1	FAK inh 19 | FAK inh confirm inactive
O=C(Nc1cccc(NC(=O)c2ccc(Br)o2)n1)c1ccc(Br)o1	FAK inh 26 | FAK inh confirm inactive
COc1ccc(N2CC(C(=O)Nc3ccccc3C(=O)NCc3ccco3)CC2=O)cc1 (stereo not given)	none
Cc1cc(NC(=O)CSc2c3c(nc4ccccc24)CCC3)no1	FAK inh 27 | FAK inh confirm inactive
CCc1ccc2c(c1)CCCN2C(=O)c1ccccc1C(=O)O	FAK inh 23 | FAK inh confirm inactive
Cc1cc2c(cc1C)C(c1cc(Br)ccc1F)CC(=O)N2 (stereo not given)	none (no result: FAK inh, MRP reversal, PLAP activator, PTPN22 inh 2, PTPN22 act)
CN(CCO)c1cc(N2CCN(C(=O)c3ccco3)CC2)c2nonc2c1[N+](=O)[O-]	none (no result: FAK inh, MRP reversal, PLAP activator, PTPN22 inh 2, PTPN22 act)
CN(C)c1ccc(/C=C(/NC(=O)c2ccccc2)C(=O)N/N=C/c2ccc([N+](=O)[O-])c(O)c2)cc1	FAK inh 20 (no result: MRP reversal) | FAK inh confirm inactive
Cc1cc([N+](=O)[O-])ccc1N(C)C	none (no result: FAK inh, MRP reversal, PLAP activator, PTPN22 inh 2, PTPN22 act)
O=S(=O)(Nc1cccc(-c2cn3cccnc3n2)c1)c1ccc(Cl)cc1	none (no result: FAK inh, MRP reversal, PLAP activator, PTPN22 inh 2, PTPN22 act)
CC(C)Cn1c(N)c(C(=O)CSc2ncnc3sc4c(c23)CCCC4)c(=O)n(C)c1=O	none (no result: FAK inh, MRP reversal, PLAP activator, PTPN22 inh 2, PTPN22 act)
O=C(Cc1cccs1)Nc1ccc(-c2nnn(CC(=O)N3CCOCC3)n2)cc1	FAK inh 25 | FAK inh confirm inactive
Nc1[nH]nc2nc(N3CCOCC3)nc(-c3ccccc3)c12	FAK inh 24 | FAK inh confirm inactive
CCCn1nnnc1NC(=O)COc1ccc(CC)cc1	none (no result: FAK inh, MRP reversal, PLAP activator, PTPN22 inh 2, PTPN22 act)
Cc1ccc2c(c1)CCCN2C(=O)c1ccoc1C	none (no result: FAK inh, PTPN22 inh 2, PTPN22 act)
COc1ccccc1-c1c(-c2ccc(OCC(=O)NN)cc2O)n[nH]c1C(F)(F)F	none (no result: FAK inh, MRP reversal, PLAP activator, PTPN22 inh 2, PTPN22 act)
COc1ccc(-c2nc3ccc(N4CCCC4)cc3c(=O)[nH]2)cc1OC	FAK inh 28 (no result: MRP reversal) | FAK inh confirm inactive
O=C(NCc1ccccc1)NC1(C(=O)N2CCN3CCCC3C2)CCCCC1 (stereo not given)	none (no result: PLAP activator)
O=C(CSc1nnnn1-c1ccc2c(c1)OCCO2)Nc1nc2c(s1)CCCC2	FAK inh 29 | FAK inh confirm inactive
COc1ccc(N2CCN(CC(=O)Nc3cc(C)on3)CC2)cc1	none
Cc1ccc(NC2=C(N3CCCCC3)C(=O)c3ccccc3C2=O)cc1	none (no result: MRP reversal)
C=C(C)CN1CCN(S(=O)(=O)c2ccc(C)c(N(C)S(=O)(=O)c3ccc(C)cc3)c2C)CC1	none (no result: FAK inh, MRP reversal, PLAP activator, PTPN22 inh 2, PTPN22 act)
CCNC(=S)NNC(=O)c1csc2ccccc12	none (no result: MRP reversal)
CCC(C)n1c(NC(=O)c2ccccc2)c(C#N)c2nc3ccccc3nc21 (stereo not given)	FAK inh 25 (no result: MRP1 act) | FAK inh confirm inactive
CCCCn1c(NC(=O)c2ccccc2)c(C#N)c2nc3ccccc3nc21	FAK inh 42 (no result: MRP reversal) | FAK inh confirm inactive
O=C(NCCCN1CCCCCC1)c1ccc(CS(=O)(=O)Cc2ccccc2F)o1	FAK inh 25 (no result: PLAP activator) | FAK inh confirm 30
CN1c2ccccc2C(C)(C)C12C=Nc1c(cc(N3CCOCC3)c3ccccc13)O2 (stereo not given)	FAK inh 40 (no result: MRP reversal) | FAK inh confirm inactive
O=C(Cn1c2ccccc2c(=O)c2ccccc21)N/N=C/c1cc([N+](=O)[O-])ccc1N1CCCCCC1	FAK inh 69, PTPN22 inh 2 28 (no result: MRP reversal) | FAK inh confirm 80
COCCn1c(N)c(C(=O)NCC2CCCO2)c2nc3ccccc3nc21 (stereo not given)	none
O=C(N/N=C/c1ccc(O)cc1)/C(=C/c1ccccc1)CCO	none (no result: FAK inh, MRP reversal, PLAP activator, PTPN22 inh 2, PTPN22 act)
O=c1oc2ccccc2c(Nc2ccc3ccccc3c2)c1[N+](=O)[O-]	FAK inh 24 | FAK inh confirm inactive
O=C1NC(=S)N(c2cccc(Cl)c2)C12CCCCC2	none (no result: FAK inh, MRP reversal, PLAP activator, PTPN22 inh 2, PTPN22 act)
